# Data as given in PubChem BioAssay (NCI).
# The panel holds about 83,000 compounds, 20% with a hit somewhere; the sample as a whole holds those more often.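 Step 1: grow cells in 96-well plates. Step 2: add test compound at a single concentration. Step 3: incubate 48 h. Step 4: record percent growth.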 Values without a mark were called inactive. Activity calls are given as the source filed them. The calls were made as follows: active = growth percent below 10; inactive = the rest.
# Test system: HL-60(TB) leukemia
# Experiment: NCI-60 one-dose screen, 48 h (100 = growth as untreated, 0 = no growth, -100 = all killed)
# Details: 10 µM unless noted
row,Structure (SMILES),growth
1,CC/C(=N\N=C(/CC)c1ccc(Br)cc1)c1ccc(Br)cc1,124%
2,COc1cc(/C=C(\C#N)C(=O)c2ccccc2)ccc1OCc1ccccc1,103%
3,CCOC(=O)c1csc(-c2ccc(COC(=O)c3ccccc3)o2)n1,107%
4,COc1ccc(C(=O)/C=C/c2ccc(N3CCCCC3)cc2)cc1OC,78.9%
5,COc1ccc2c(c1)c(-c1nc(-c3c[nH]c4ncccc34)cs1)cn2CCO,58%
6,CCOC(=O)/C(C#N)=C(/CC)OCC,95%
7,CS(=O)(=O)c1ccc(-c2cc3c(oc2=O)-c2ccccc2OC3O)cc1 (stereo not given),93.5%
8,Cc1ncc([N+](=O)[O-])n1CCOc1ccc(C(=O)/C=C/c2ccc(C(F)(F)F)cc2)cc1,54.3%
9,CC(=O)Oc1ccc(Nc2c3ccccc3nc3ccccc23)cc1,-5.02% (active)
10,CC1Cc2c(Cl)ncnc2N(C)c2ccccc21 (stereo not given),11.8%
11,COc1cccc(-c2nc3sccn3c2-c2ccnc(NCCNS(=O)(=O)c3cccc(F)c3)c2)c1,-1.8% (active)
12,CC(=O)Nc1ccc(OC(=O)c2ccccc2O)cc1,102%
13,COc1ccc(S(=O)(=O)NCCCNc2nccc(-c3c(-c4cccc(N)c4)nc4sccn34)n2)cc1,112%
14,C=C(CNCCc1ccc(O)cc1)[C@@H]1CC[C@]2(CO)CC[C@]3(C)[C@H](CC[C@@H]4[C@@]5(C)CCC(=O)C(C)(C)[C@@H]5CC[C@]43C)[C@@H]12,-41.5% (active)
15,CCOc1ccc(Nc2nc(-c3ccc4c(c3)NC(=O)CO4)cs2)cc1,66.9%
16,COc1cc(/C=C/C(=O)/C=C(/C=C/c2ccc(OC(C)=O)c(OC)c2)OB(F)F)ccc1OC(C)=O,4.04% (active)
17,CN(C)N=Nc1nn(C(=O)Nc2ccc(Cc3ccccc3)cc2)c2ccccc12,21.4%
18,O=S(=O)(NCCCNc1nccc(-c2c(-c3ccc(O)cc3)nc3sccn23)n1)c1ccc(F)cc1,-32.3% (active)
19,COc1ccc(OC)c(NC2=C(SCCc3ccccc3)C(=O)c3ccccc3C2=O)c1,93.4%
20,Cc1ccc(C2Oc3ccccc3C3CC(c4cccs4)=NN32)cc1 (stereo not given),97.4%

row,Structure (SMILES),growth
1,Nc1n[nH]c2ccc([C@@H]3Nc4c(F)cc5[nH]ncc5c4[C@H]4C5CCC(C5)[C@@H]34)cc12 (stereo not given in full),1.76% (active)
2,Nc1ccc2cc(Br)c3ccccc3c2c1,45.6%
3,Cc1cnc(SCc2ccc(Cl)cc2Cl)nc1Nc1ccc(Cl)c(Cl)c1,81%
4,CCOC(=O)C1OC1c1ccccc1 (stereo not given),97%
5,O=C(O)c1cccc(CN2CCN(c3cc4c(cc3F)c(=O)c(C(=O)O)cn4C3CC3)CC2)c1O,99.4%
6,C=CC(=O)N[C@@H](Cc1ccc(-c2cc(Cl)cc(Cl)c2)cc1)[C@@H](O)[C@H](O)C(=O)O,95.9%
7,NC(=O)c1cccc(-n2ccc3cc(NC(=O)c4ccc(N5CCOCC5)c(C(F)(F)F)c4)ccc32)n1,51.1%
8,O=C(Nc1ncc(Cc2cccc(C(F)(F)F)c2)s1)C1COc2ccccc2O1 (stereo not given),98.5%
9,Cc1cccc(C)c1N1C(c2ccccc2)=NNC12C=CC(=O)c1c(O)cccc12 (stereo not given),61.2%
10,Cc1ccc(OC2=C(C#N)C(=N)N3C(=NN2)Sc2c(C)ccc(C)c23)cc1,109%
11,C=C1CCC2C3(C)COC(c4ccc(SC)cc4)OC3CCC2(C)C1C/C=C1/C(=O)OCC1O (stereo not given),-12.1% (active)
12,O=C(N/N=C/C=C\c1ccccc1)C(=O)N/N=C/C=C/c1ccccc1,110%
13,COc1ccccc1C1=C(Br)C(=O)c2nc(C)ccc2C1=O,44.4%
14,Cn1c(=O)[nH]c(=O)c2nc3c(nc21)-c1ccccc1C3=O,101%
15,Cn1cc(-c2csc(-c3c[nH]c4ncccc34)n2)c2cc(Br)cnc21,87.6%
16,Nc1nc2ccc([C@@H]3Nc4ccc5[nH]ncc5c4[C@H]4[C@H]5CCC(C5)[C@H]43)cc2s1,12.4%
17,CCOC(=O)/C(C#N)=C1/NNC(=Nc2cccnc2)S1,102%
18,O=C(CSc1nnc(-c2ccc(Cl)cc2)o1)c1ccccc1,90.9%
19,COc1ccc(OCC(=O)OC(C)C)cc1,90%
20,CC(=O)Nc1ccc(S(=O)(=O)N2C(=O)CCC2C(=O)Nc2ccc(Br)cc2)cc1 (stereo not given),15.5%
